The text below walks through data of a collection of fitness landscapes (doi:10.1016/j.celrep.2020.107928).

The chains are these.
B1: Caulobacter ParB omega fusion; a variant is named by its letters at X, in order, B8GW30 (parent)
chain: MESVVVGEPGMSEGRRGLGRGLSALLGEVDAAPAQAPGEQLGGSREAPIEILQRNPDQPRRTFREEDLEDLSNSIREKGVLQPILVRPSPDTAGEYQIVAGERAWRAAQRAGLKTVPIMVRELDDLAVLEIGIIENVQRADLNVLEEALSYKVLMEKFERTQENIAQTIGKSXSHVANXMRLLXLPDEVQSYLVSGELTAXHARAIAAAADPVALAKQIIEGGLSVRETEALARKAPNLSAGKSKGGRPPRVKDTDTQALESDLSSVLGLDVSIDHRGSTGTLTITYATLEQLDDLCNRLTRGI

The full ranking holds about 81,000 sequences; the median of “one-hybrid fitness for binding parS DNA” is about -0.17, and the highest 2% start at about 0.51. This excerpt belongs to a sample that is enriched for the highest values.

In the assay the parent is B1. The assay can be described thus: one-hybrid fitness for binding parS DNA (scaled: cognate 1, non-cognate 0); higher = stronger binding. The note with it: with parS DNA site. The procedure, abridged:
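The reporter was HIS3, with the binding site 19 bp from the promoter, in E. coli USO used for bacterial one-hybrid selection of Caulobacter ParB libraries with four specificity codons randomised. Growth was on M9 lacking histidine, with 0.1 mM IPTG and 5 mM 3-AT, for 48 hours at 37°C. Illumina sequencing covered plasmids before and after selection; three replicate libraries were pooled and variants with under 10 reads dropped. A fitness score is the log change in variant-to-wild-type read ratio, rescaled to the cognate and non-cognate references.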
On to KTML, for which the “one-hybrid fitness for binding parS DNA” value is not above 0.2.

Turning to PITI, the “one-hybrid fitness for binding parS DNA” value was not above 0.2.

Turning to GSLR, the “one-hybrid fitness for binding parS DNA” value is not above 0.2.

For the variant VPIR, the “one-hybrid fitness for binding parS DNA” value is not above 0.2.

As for RREY, the “one-hybrid fitness for binding parS DNA” value amounted to 0.295.

Turning to RTEG, the “one-hybrid fitness for binding parS DNA” value is 0.893.

With RREK, the “one-hybrid fitness for binding parS DNA” value was not above 0.2.

On to RHEG, for which the “one-hybrid fitness for binding parS DNA” value worked out at 0.898.

Regarding RPEG, the “one-hybrid fitness for binding parS DNA” value is not above 0.2.

RHEH: the “one-hybrid fitness for binding parS DNA” value was not above 0.2.

As to RHEP, the “one-hybrid fitness for binding parS DNA” value was not above 0.2.

On to RCEG, for which the “one-hybrid fitness for binding parS DNA” value is 0.915.

As to RREG, the “one-hybrid fitness for binding parS DNA” value was 0.915.

As to RDEG, the “one-hybrid fitness for binding parS DNA” value was not above 0.2.

On to RTEF, for which the “one-hybrid fitness for binding parS DNA” value amounted to 0.202.

Turning to RTEQ, the “one-hybrid fitness for binding parS DNA” value is not above 0.2.

Regarding TLIV, the “one-hybrid fitness for binding parS DNA” value is not above 0.2.

For the variant SWMS, the “one-hybrid fitness for binding parS DNA” value is not above 0.2.

As to PFMN, the “one-hybrid fitness for binding parS DNA” value is not above 0.2.

Turning to ASAS, the “one-hybrid fitness for binding parS DNA” value was not above 0.2.

Turning to TTEV, the “one-hybrid fitness for binding parS DNA” value is not above 0.2.

Take EKIY: the “one-hybrid fitness for binding parS DNA” value was not above 0.2.

Consider VYPH, for which the “one-hybrid fitness for binding parS DNA” value was not above 0.2.

Take PRMG: the “one-hybrid fitness for binding parS DNA” value is not above 0.2.

As for VNWT, the “one-hybrid fitness for binding parS DNA” value was not above 0.2.

Consider LVHA, for which the “one-hybrid fitness for binding parS DNA” value is not above 0.2.

As for SFKQ, the “one-hybrid fitness for binding parS DNA” value is not above 0.2.

With RIEG, the “one-hybrid fitness for binding parS DNA” value worked out at 0.771.

As for RKED, the “one-hybrid fitness for binding parS DNA” value was not above 0.2.

In the case of RAEH, the “one-hybrid fitness for binding parS DNA” value was not above 0.2.

On to RKEG, for which the “one-hybrid fitness for binding parS DNA” value was 0.949.

On to RIEI, for which the “one-hybrid fitness for binding parS DNA” value is not above 0.2.

Consider RKEF, for which the “one-hybrid fitness for binding parS DNA” value is not above 0.2.

In the case of RMEI, the “one-hybrid fitness for binding parS DNA” value was not above 0.2.

With RAEG, the “one-hybrid fitness for binding parS DNA” value was determined as 0.852.

Consider RMEG, for which the “one-hybrid fitness for binding parS DNA” value stood at 0.86.

Consider RIED, for which the “one-hybrid fitness for binding parS DNA” value was not above 0.2.

As to RMEL, the “one-hybrid fitness for binding parS DNA” value was not above 0.2.

For RAEP, the “one-hybrid fitness for binding parS DNA” value is not above 0.2.

With HTCW, the “one-hybrid fitness for binding parS DNA” value is not above 0.2.

As for CSFT, the “one-hybrid fitness for binding parS DNA” value was not above 0.2.

On to DPQT, for which the “one-hybrid fitness for binding parS DNA” value is not above 0.2.

Regarding PMYE, the “one-hybrid fitness for binding parS DNA” value was not above 0.2.

Consider ASIR, for which the “one-hybrid fitness for binding parS DNA” value is not above 0.2.

Take RFEG: the “one-hybrid fitness for binding parS DNA” value was determined as 0.731.

Consider DFEG, for which the “one-hybrid fitness for binding parS DNA” value is not above 0.2.

With NFEG, the “one-hybrid fitness for binding parS DNA” value is not above 0.2.

As for RGEG, the “one-hybrid fitness for binding parS DNA” value turned out to be 0.474.

As to RLED, the “one-hybrid fitness for binding parS DNA” value was not above 0.2.

Turning to RLEN, the “one-hybrid fitness for binding parS DNA” value was 0.4.

Take RSEG: the “one-hybrid fitness for binding parS DNA” value is 0.802.

REEG: the “one-hybrid fitness for binding parS DNA” value was not above 0.2.

For the variant RLEG, the “one-hybrid fitness for binding parS DNA” value is 0.925.

With HYRI, the “one-hybrid fitness for binding parS DNA” value is not above 0.2.

For the variant IEVV, the “one-hybrid fitness for binding parS DNA” value is not above 0.2.

In the case of YPPA, the “one-hybrid fitness for binding parS DNA” value was not above 0.2.

On to NRYK, for which the “one-hybrid fitness for binding parS DNA” value was not above 0.2.

Turning to SSLC, the “one-hybrid fitness for binding parS DNA” value was not above 0.2.

For the variant PCWL, the “one-hybrid fitness for binding parS DNA” value is not above 0.2.

On to TTWY, for which the “one-hybrid fitness for binding parS DNA” value is not above 0.2.

For the variant CCRS, the “one-hybrid fitness for binding parS DNA” value is not above 0.2.

On to RMFK, for which the “one-hybrid fitness for binding parS DNA” value is not above 0.2.

RMFG: the “one-hybrid fitness for binding parS DNA” value was determined as 1.

Consider RMAG, for which the “one-hybrid fitness for binding parS DNA” value was determined as 1.01.

In the case of RMAD, the “one-hybrid fitness for binding parS DNA” value was determined as 0.207.

On to RMAP, for which the “one-hybrid fitness for binding parS DNA” value came to 0.205.

Turning to RMFY, the “one-hybrid fitness for binding parS DNA” value is 0.492.

As for LSRQ, the “one-hybrid fitness for binding parS DNA” value is not above 0.2.

Take RFMR: the “one-hybrid fitness for binding parS DNA” value was not above 0.2.

As for RIIF, the “one-hybrid fitness for binding parS DNA” value was not above 0.2.

On to RIPC, for which the “one-hybrid fitness for binding parS DNA” value was found to be 0.626.

For RIPY, the “one-hybrid fitness for binding parS DNA” value is 0.232.

For the variant RIPM, the “one-hybrid fitness for binding parS DNA” value was not above 0.2.

As for RIIM, the “one-hybrid fitness for binding parS DNA” value was found to be 0.273.

For RIIC, the “one-hybrid fitness for binding parS DNA” value is 0.901.

Regarding SCFV, the “one-hybrid fitness for binding parS DNA” value is not above 0.2.

Regarding QTMW, the “one-hybrid fitness for binding parS DNA” value was not above 0.2.

Take SRTC: the “one-hybrid fitness for binding parS DNA” value is not above 0.2.

In the case of RIQN, the “one-hybrid fitness for binding parS DNA” value was 0.449.

Regarding RIQT, the “one-hybrid fitness for binding parS DNA” value worked out at 0.886.

Consider RIGK, for which the “one-hybrid fitness for binding parS DNA” value was not above 0.2.

Take RICK: the “one-hybrid fitness for binding parS DNA” value worked out at 0.208.

For the variant RIWF, the “one-hybrid fitness for binding parS DNA” value is 0.282.

With RIGQ, the “one-hybrid fitness for binding parS DNA” value turned out to be 0.204.

Take RIWN: the “one-hybrid fitness for binding parS DNA” value was determined as 0.455.

Regarding RIQP, the “one-hybrid fitness for binding parS DNA” value is not above 0.2.

Consider RICT, for which the “one-hybrid fitness for binding parS DNA” value amounted to 0.853.

For the variant RIGT, the “one-hybrid fitness for binding parS DNA” value was found to be 0.924.

As to RIWT, the “one-hybrid fitness for binding parS DNA” value was 0.83.

Take RICD: the “one-hybrid fitness for binding parS DNA” value was not above 0.2.
